The text below walks through data of PMC11062922 (Nature Chemical Biology, 2023).

Holding throughout (parameters): species or system human, MV4-11 + K-562 + COLO205 + SK-N-BE2 + OVCAR-8
One assay deals with ACVR1. To be noted: read-out: apparent Kd, n = 1.
A further assay deals with AKT2. To be noted: read-out: apparent Kd, n = 1.
In the next assay the test system is DDR1. To be noted: read-out: apparent Kd; compound concentrations: 100 nM and 1000 nM (sheet 'Samples'), CATDS: 4.82198778497934E-3; n = 1.
The test system of a further assay is IKBKE. To be noted: read-out: apparent Kd; compound concentrations: 100 nM and 1000 nM (sheet 'Samples'), CATDS: 4.4054249402622498E-3; n = 1.
The next assay concerns MAP4K2. To be noted: read-out: apparent Kd, n = 1.
The test system of a further assay is MAP4K3. To be noted: read-out: apparent Kd, compound concentrations: 100 nM and 1000 nM (sheet 'Samples'), n = 1.
The test system of the next assay is MAP4K5. To be noted: read-out: apparent Kd, compound concentrations: 100 nM and 1000 nM (sheet 'Samples'), n = 1.
For another assay, the system named is NEK9. To be noted: read-out: apparent Kd, compound concentrations: 100 nM and 1000 nM (sheet 'Samples'), n = 1.
The test system of another assay is PIK3C2A. To be noted: read-out: apparent Kd, compound concentrations: 100 nM and 1000 nM (sheet 'Samples'), n = 1.
The next assay deals with PIK3C3. To be noted: read-out: apparent Kd, n = 1.
The subject of another assay is PIM2. To be noted: read-out: apparent Kd, n = 1.
The test system of the next assay is RPS6KA1. To be noted: read-out: apparent Kd, compound concentrations: 100 nM and 1000 nM (sheet 'Samples'), n = 1.
For another assay, the system named is SLK. To be noted: read-out: apparent Kd, compound concentrations: 100 nM and 1000 nM (sheet 'Samples'), n = 1.
For another assay, the system named is STK11. To be noted: read-out: apparent Kd, compound concentrations: 100 nM and 1000 nM (sheet 'Samples'), n = 1.
The subject of a further assay is TEC. To be noted: read-out: apparent Kd, n = 1.
In the next assay the test system is TGFBR1. To be noted: read-out: apparent Kd, n = 1.
The next assay relates to TP53RK. To be noted: read-out: apparent Kd, compound concentrations: 100 nM and 1000 nM (sheet 'Samples'), n = 1.
Another assay has as its system CDK10. To be noted: read-out: apparent Kd, n = 1.
For a further assay, the system named is AKT3. To be noted: read-out: apparent Kd; compound concentrations:100 nM and 1000 nM (sheet 'Samples'); n = 1.
A further assay relates to MAP2K2. To be noted: read-out: apparent Kd, n = 1.
[1] abbreviates: compound concentrations:100 nM and 1000 nM (sheet 'Samples').

Like-named read-outs stand apart in the source and are kept apart here.

For the compound `Cn1ncc2c(N)ncnc21` [SKF-18267], the potency estimated from few doses is 627 nM in the assay with ACVR1 (compound concentrations: 100 nM and 1000 nM (sheet 'Samples'), CATDS: 5.7443356978904197E-3); 780 nM in the assay on AKT2 (compound concentrations: 100 nM and 1000 nM (sheet 'Samples'), CATDS: 5.1088836681336602E-3); 876 nM in the assay with DDR1; 1060 nM with IKBKE; 885 nM with MAP4K2 (compound concentrations: 100 nM and 1000 nM (sheet 'Samples'), CATDS: 4.7977079984097802E-3); 1450 nM in the assay on MAP4K3 (CATDS: 3.8804201859816102E-3). Besides, the potency estimated from few doses in the assay with MAP4K5 (CATDS: 3.7006195337176699E-3) is 1650 nM; with NEK9 (CATDS: 5.3187042778019703E-3) it was 722 nM; in the assay with PIK3C2A (CATDS: 5.9586884702388498E-3) it was 587 nM; in the assay on PIK3C3 (compound concentrations: 100 nM and 1000 nM (sheet 'Samples'), CATDS: 6.1778157574045199E-3), 552 nM; in the assay with PIM2 (compound concentrations: 100 nM and 1000 nM (sheet 'Samples'), CATDS: 4.10108684490637E-3), 1260 nM; in the assay with RPS6KA1 (CATDS: 4.0621123256608799E-3) it was 1290 nM. Further, the potency estimated from few doses was 1280 nM in the assay with SLK (CATDS: 4.0721330084515098E-3); 2430 nM in the assay on STK11 (CATDS: 3.27350856558018E-3); 665 nM in the assay with TEC (compound concentrations: 100 nM and 1000 nM (sheet 'Samples'), CATDS: 5.5600102138742497E-3); 804 nM with TGFBR1 (compound concentrations: 100 nM and 1000 nM (sheet 'Samples'), CATDS: 5.0317884305657503E-3); 1760 nM with TP53RK (CATDS: 3.61485371112703E-3).
For the compound `Cl.ON=C1CCc2cc(-c3nc(C4CCNCC4)[nH]c3-c3ccncc3)ccc21` [SB-614067-R], the potency estimated from few doses in the assay on TGFBR1 (setting [1]) was 1170 nM.
For the compound `Cc1cccc(Nc2nc(N[C@H]3CCCC[C@H]3N)ncc2C(N)=O)c1.Cl` [GSK986310C], the potency estimated from few doses in the assay on MAP4K2 (setting [1]) is 2080 nM.
With `O=C1NC(=O)C(N2CCc3ccccc32)=C1c1ccccc1Cl` [SB-373598], in the assay on TEC (setting [1]), the potency estimated from few doses was 904 nM.
With `Cc1ccc(Nc2ccnc(Nc3ccc4c(c3)CS(=O)(=O)C4)n2)cc1O.Cl` [GW579362A], the potency estimated from few doses in the assay with ACVR1 (compound concentrations: 100 nM and 1000 nM (sheet 'Samples'), CATDS: 3.1800553905839801E-2) is 1030 nM; in the assay with CDK10 (compound concentrations: 100 nM and 1000 nM (sheet 'Samples'), CATDS: 3.9153038455417302E-2) it was 602 nM.
`Cc1ccc2c(-c3ccncc3)c(-c3ccc(F)cc3)nn2c1.Cl` [GW461484A]: the potency estimated from few doses in the assay with CDK10 (setting [1]) was 1410 nM.
`Cc1cccc(Nc2nc(N[C@H]3CCNC3)ncc2C(N)=O)c1.Cl` [GSK2197149A]: the potency estimated from few doses with PIK3C3 (setting [1]) is 1110 nM.
Regarding `NC(=O)c1cc(-c2ccccc2)cc2c(C3CCNCC3)c[nH]c12` [GSK301362A], in the assay on PIM2 (setting [1]), the potency estimated from few doses was 1500 nM.
`COc1cc(Nc2nccc(-c3cnn4ncccc34)n2)cc(OC)c1` [GW801372X]: the potency estimated from few doses was 739 nM with ACVR1 (compound concentrations: 100 nM and 1000 nM (sheet 'Samples'), CATDS: 2.2901948138858801E-2); 142 nM with NEK9 (CATDS: 4.3233777925034599E-2); 2260 nM in the assay with PIK3C2A (CATDS: 1.7083513618659799E-2).
Consider `CNCc1ccc(-c2cc(-c3nc(-c4ccc(S(=O)(=O)C(C)C)cc4)cnc3N)on2)cc1` [VE-822], for which the potency estimated from few doses in the assay with ACVR1 (setting [1]) was 81 nM; in the assay on AKT3 it was 1760 nM; in the assay with MAP2K2 (setting [1]) it was 1700 nM; in the assay on PIK3C3 (setting [1]), 500 nM.
In the case of `O=C1N=C(NCc2cccs2)O/C1=C\c1ccc2ncccc2c1` [RO4624208-000], the potency estimated from few doses with TP53RK (CATDS: 4.7970425138991198E-2) is 1610 nM.
In the case of `c1ccc(-c2n[nH]cc2Nc2ccnc3ccccc23)nc1` [GW694077X], the potency estimated from few doses in the assay on AKT2 (compound concentrations: 100 nM and 1000 nM (sheet 'Samples'), CATDS: 2.2309238886047199E-2) is 2350 nM; in the assay with PIK3C2A (CATDS: 2.3388870990997498E-2), 1900 nM.
For the compound `CNc1cc(-c2ccc3c(N)n[nH]c3c2)nc(N)n1` [GSK2224810A], the values for the potency estimated from few doses in the assay on AKT2 (setting [1]) and with TGFBR1 (setting [1]) were 1880 nM and 1160 nM, respectively.
In the case of `O=C(O)C(F)(F)F.O=c1[nH]ccc2nc(N[C@@H]3CCNC3)nc(Nc3ccc4c(c3)S(=O)(=O)CC4)c12` [GSK2181306A], the potency estimated from few doses is 729 nM in the assay on CDK10 (compound concentrations: 100 nM and 1000 nM (sheet 'Samples'), CATDS: 1.0545767640912401E-2); 1620 nM in the assay on MAP2K2 (compound concentrations: 100 nM and 1000 nM (sheet 'Samples'), CATDS: 8.3394959268462601E-3); 121 nM in the assay on MAP4K2 (compound concentrations: 100 nM and 1000 nM (sheet 'Samples'), CATDS: 2.4699396499264999E-2); 612 nM with MAP4K3 (CATDS: 1.12434649854769E-2); 283 nM in the assay with MAP4K5 (CATDS: 1.5726732073661799E-2); 1250 nM in the assay with PIM2 (compound concentrations: 100 nM and 1000 nM (sheet 'Samples'), CATDS: 8.9086191917804505E-3). Also, the potency estimated from few doses in the assay on RPS6KA1 (CATDS: 8.5840482500919892E-3) was 1440 nM; in the assay on SLK (CATDS: 1.8680668627662898E-2), 201 nM; with STK11 (CATDS: 1.6673452289140401E-2), 251 nM.
